The text below walks through data of ChEMBL document CHEMBL3988442, “University of Dundee, Small-Polar-MMV Screening Library” (2021).

The whole screen tested about 66,000 compounds, of which about 960 (1.5%) showed an effect of 50% or more. The sample holds strong results, similar compounds and a random draw of the others, so the mix is not that of the screen.

This assay has as its system Trypanosoma brucei. The assay can be described thus: Trypanosoma brucei 72 hour study. The assay is classed as functional, organism-based. The arrangement: scale not given: in the data most compounds retested in dose-response had high values.

With `CCOCc1cnc2n1CCN(C(=O)c1ccoc1C)C2C` (stereo not drawn), the “Percent Effect” value (30.3 µM, […]) is recorded as -34.9%.
As to `CNCCNc1ccc(-c2nc(-c3cccc(OC)c3OC)no2)cn1`, the “Percent Effect” value (30 µM, 30.03 µM) is listed as 17.24%.
For the compound `Cc1cc(C(=O)N2CC[C@@H](N(C)C)[C@@H]2Cc2ccccc2)no1.O=C(O)C(F)(F)F`, where the note is “30.3 µM, […]”, the “Percent Effect” value is listed as 3.974%.
Consider `COc1cccc(Nc2nc(C3CCCNC3)c3sc(C)c(C)n23)c1.Cl` (stereo not drawn), for which the “Percent Effect” value (30.3 µM, […]) was 2.239%.
For the compound `CC1=CC[C@@H]2CN(C(=O)c3ccc(-c4cc[nH]n4)cc3)C[C@@H]2C1`, where the note is “30 µM, 30.03 µM”, the “Percent Effect” value was 55.2%.
Turning to `CC(CC(=O)N1CCN(c2cnccn2)CC1)c1ccc(F)cc1` (stereo not drawn), the “Percent Effect” value (30 µM, 30.03 µM) came to -67.22%.
For the compound `O=C(c1ccncc1)N1CCC(Oc2cccc(C(F)(F)F)c2)CC1`, the “Percent Effect” value (30.3 µM, […]) is on record as 37.18%.
As for `CN(C)S(=O)(=O)c1ccc(-c2nc(C#N)c(NC3CC3)o2)o1`, the “Percent Effect” value (30 µM, 30.03 µM) is reported as -26.91%.
For the compound `CNc1cccc(CC2COCCN(C(=O)c3cccnc3)C2)n1` (stereo not drawn), the “Percent Effect” value (30.3 µM, […]) is given as 5.622%.
Consider `Cc1csc2nc3n(c(=O)c12)CCN(Cc1ccccn1)CC3.Cl`, for which, where the note is “30.3 µM, […]”, the “Percent Effect” value is reported as -40.83%.
Take `Cc1nc[nH]c1CN(Cc1ccccc1)C1CC(C)(C)NC(C)(C)C1.O=C(O)CC(O)(CC(=O)O)C(=O)O`: under “30.3 µM, […]”, the “Percent Effect” value is given as 9.969%.
Regarding `COC(=O)C1CN(Cc2ccn(-c3ccc(F)cc3)n2)CCO1` (stereo not drawn), the “Percent Effect” value (30 µM, 30.03 µM) is -55.87%.
Regarding `N#Cc1cn(C2CC2)c(=O)n(Cc2noc(-c3cccs3)n2)c1=O`, for the setting “30.3 µM, […]”, the “Percent Effect” value is reported as 18.62%.
For `CCOC(=O)C1CC2(CCCCC2)N2CCC(=O)N12` (stereo not drawn), the “Percent Effect” value (30.3 µM, […]) is on record as -30.31%.
With `CCN1CCn2c(C)cnc2C12CCN(C(=O)NC)CC2.O=C(O)C(F)(F)F`, the “Percent Effect” value (30.3 µM, […]) is recorded as -20.19%.
On the same count and under the same terms, in the case of `COc1cc(N2CCC3(CCCN(Cc4ccccn4)C3)C2)ncn1.O=C(O)C(F)(F)F` (stereo not drawn) it was -81.3%.
In the case of `Cc1nc(CN2CCO[C@@H]3CN(Cc4nccs4)C[C@@H]3C2)cs1.O=C(O)C(F)(F)F.O=C(O)C(F)(F)F`, the “Percent Effect” value (30 µM, 30.03 µM) is 45.29%.
On to `CC(N)C(=O)N1CCC(Oc2cccc(C(F)(F)F)c2)CC1` (stereo not drawn), for which the “Percent Effect” value (30.3 µM, […]) is recorded as 98.32%.
For `Cc1cccc(OCc2nnc(SCC3CCCN(C)C3)o2)c1` (stereo not drawn), under “30.3 µM, […]”, the “Percent Effect” value came to -11.54%.
Take `Cc1nc(Cc2ccc(F)cc2)cc(C2COCCN2)n1.Cl` (stereo not drawn): under “30.3 µM, […]”, the “Percent Effect” value was determined as 101%.
In the case of `CCN(Cc1ccc(O)c(C(=O)O)c1)CC1CCOCC1`, for the setting “30 µM, 30.03 µM”, the “Percent Effect” value is on record as -62.42%.
`Cc1nc(C)c(C(=O)N2Cc3ccccc3OCC2CN(C)C)o1.Cl.Cl` (stereo not drawn): the “Percent Effect” value (30.3 µM, […]) was -20.04%.
As for `O=C(O)C(F)(F)F.O=C(c1ncccn1)N1C[C@H]2CCC[C@@]2(COc2ccccn2)C1`, the “Percent Effect” value (30 µM, 30.03 µM) is recorded as 19.9%.
For the compound `CN1CCN(c2cc(NC(=O)Cn3ccc4ccccc43)ncn2)CC1`, the “Percent Effect” value (30.3 µM, […]) is reported as 101.2%.
Regarding `COc1ccc(NC(=O)c2cnc(C3CCN(C)CC3)nc2C)cc1`, the “Percent Effect” value (30.3 µM, […]) came out at -7.704%.
Take `CC1CCC(N2Cc3nc(N)ncc3C2=O)CC1` (stereo not drawn): the “Percent Effect” value (30.3 µM, […]) is given as 59%.
Same read-out and setting: in the case of `CN(C)C[C@@H]1CCC[C@@H]2CN(c3nccc(C(F)(F)F)n3)C[C@@H]21.O=C(O)C(F)(F)F` it was 99.5%.
On the same count and under the same terms, in the case of `C/C(Cl)=C/CNC(=O)[C@H]1CC[C@]2(CC1)CN(C)C(=O)c1ccccc1O2` it was -12.03%.
For the compound `COc1cccc(CNC2CCc3ccc(C)cc32)n1` (stereo not drawn), the “Percent Effect” value (30 µM, 30.03 µM) is listed as 102.5%.
Consider `Cl.Clc1ccc(-c2ccc(C3CNCCO3)nc2)cc1` (stereo not drawn), for which the “Percent Effect” value (30.3 µM, […]) was found to be 98.64%.
In the case of `CNCC(=O)Nc1ccc(-c2cnc(NCCS(C)(=O)=O)nc2)cc1`, the “Percent Effect” value (30.3 µM, […]) came out at -12.7%.
On to `CCN(CC)CCCNc1nccc(-c2cn(C)nc2C)n1`, for which, where the note is “30.3 µM, […]”, the “Percent Effect” value is given as 0.2363%.
Take `c1cnc(N2CCC3(CCCN(CC4CCCCC4)C3)C2)cn1` (stereo not drawn): the “Percent Effect” value (30.3 µM, […]) is -7.519%.
Consider `CCCS(=O)(=O)N1CCO[C@H]2[C@@H](Oc3cccnc3)CC[C@@H]21.O=C(O)C(F)(F)F`, for which, where the note is “30.3 µM, […]”, the “Percent Effect” value is reported as -3.605%.
Turning to `CCN(CC)S(=O)(=O)c1ccc(CNC(=O)N2CCC(C#N)CC2)cc1`, the “Percent Effect” value (30 µM, 30.03 µM) is listed as 70.46%.
As to `Cc1ccoc1C(=O)N1C[C@H]2CCC[C@@]2(COCc2ccncc2)C1.O=C(O)C(F)(F)F`, the “Percent Effect” value (30 µM, 30.03 µM) was 58.51%.
For the compound `Cc1ccc(CN(CCCn2ccnc2)Cc2c[nH]cn2)s1.O=C(O)CC(O)(CC(=O)O)C(=O)O`, for the setting “30.3 µM, […]”, the “Percent Effect” value is recorded as 1.137%.
For the compound `COCCNC(=O)[C@H]1C[C@@H]2CCN(c3ncccn3)C[C@H]2O1.O=C(O)C(F)(F)F`, the “Percent Effect” value (30.3 µM, […]) was found to be -89.35%.
Take `Nc1ccc(C(=O)N2CCC(Oc3cccc(C(F)(F)F)c3)CC2)cn1`: the “Percent Effect” value (30.3 µM, […]) is given as 54.87%.
For the compound `Cn1cc(CN2CCC3(CCN(c4cnn(C)c4)C3=O)C2)cn1.O=C(O)C(F)(F)F` (stereo not drawn), the “Percent Effect” value (30 µM, 30.03 µM) came to -6.498%.
Regarding `O=C(O)C(F)(F)F.O=C(c1cscn1)N1CCC2(CN(Cc3ccsc3)C2)C1`, the “Percent Effect” value (30 µM, 30.03 µM) was -41.53%.
`O=C(CC1CC1)N1CC[C@H]2[C@@H]1CCC(=O)N2Cc1ccncc1.O=C(O)C(F)(F)F`: the “Percent Effect” value (30 µM, 30.03 µM) stood at -15.55%.
With `Cc1noc([C@]23COC[C@H]2CN(C(=O)COC2CCCC2)C3)n1`, for the setting “30.3 µM, […]”, the “Percent Effect” value was -59.73%.
For `COc1ccccc1CC1CCCN(CC(=O)NC2CC2)C1` (stereo not drawn), the “Percent Effect” value (30.3 µM, […]) is given as 6.426%.
Consider `CCCN1CCC(NC(=O)Nc2ccc(OC)c(OC)c2)CC1`, for which, for the setting “30.3 µM, […]”, the “Percent Effect” value is -0.7678%.
As to `CSCC[C@@H](CO)Nc1ccc(-c2nc(-c3ccccc3C)no2)cn1`, under “30.3 µM, […]”, the “Percent Effect” value worked out at 99.8%.
For `COCC(=O)N1CCCCC1c1nc(N(C)C)ncc1-c1cc(C)no1` (stereo not drawn), the “Percent Effect” value (30.3 µM, […]) is listed as -6.324%.
On the same count and under the same terms, with `Fc1cccc(CN2CCOC3(COCCN(CC4CC4)C3)C2)c1.O=C(O)C(F)(F)F.O=C(O)C(F)(F)F` (stereo not drawn) the figure was -50.27%.
For the compound `Cc1cccnc1NCCNC(=O)c1cnc(-c2cccs2)nc1O`, the “Percent Effect” value (30 µM, 30.03 µM) was -4.334%.
On to `CC(O)CN(C)c1cc(C(F)(F)F)nc(-c2cccnc2)n1` (stereo not drawn), for which, for the setting “30 µM, 30.03 µM”, the “Percent Effect” value came to 14.71%.
For the compound `CC(O)(CNC(=O)c1cccnc1-n1cccn1)c1ccsc1` (stereo not drawn), the “Percent Effect” value (30 µM, 30.03 µM) was -28.28%.
With `CCCN1C[C@H](NC(=O)c2ccccc2F)[C@@H](c2ccc(OC)cc2)C1`, for the setting “30.3 µM, […]”, the “Percent Effect” value is given as -8.438%.
Take `Cl.Cn1ccnc1CNC(=O)c1cncc(C2CCNCC2)n1`: the “Percent Effect” value (30.3 µM, […]) is -8.849%.
Take `COc1ccc(C2CN(c3nc(C)cc(C)n3)CCN2C(C)=O)cc1` (stereo not drawn): the “Percent Effect” value (30.3 µM, […]) is given as 9.247%.
For `O=C(O)C(F)(F)F.O=C([C@H]1CCCO1)N1CCN(CCn2cccn2)c2ncccc2C1`, the “Percent Effect” value (30.3 µM, […]) is -89.38%.
For the compound `Cl.O=C(CCN1CCCC1)Nc1c2c(cc3c1CCC3)CCC2`, the “Percent Effect” value (30 µM, 30.03 µM) is recorded as 0.04304%.
With `CN(c1ccc(C(=O)NCCCN2CCCCC2)c(Cl)c1)S(C)(=O)=O`, the “Percent Effect” value (30 µM, 30.03 µM) is -14.39%.
`Cc1cc(C)c(C#N)c(NCCn2cnnc2C(C)C)n1`: the “Percent Effect” value (30 µM, 30.03 µM) is given as -40.75%.
With `Cn1ccnc1-c1ccc(NCCC2COc3ccccc3O2)nn1` (stereo not drawn), where the note is “30 µM, 30.03 µM”, the “Percent Effect” value turned out to be -17.77%.
Regarding `Cc1cccc2nc(-c3nc4c([nH]3)CCCNC4=O)cn12`, where the note is “30 µM, 30.03 µM”, the “Percent Effect” value is given as 66.46%.
The same measure, in the same setting: with `Cc1cc(-c2cnc(NCc3cccnc3)nc2C(C)C)on1` the figure was 23.42%.
As to `CC(C)CCN1C2(CCN(Cc3nccs3)C2)c2ccccc2S1(=O)=O.O=C(O)C(F)(F)F` (stereo not drawn), where the note is “30.3 µM, […]”, the “Percent Effect” value stood at 91.13%.
`Oc1cc(CNCCCN2CCCC2)nc2ccc(F)cc12`: the “Percent Effect” value (30 µM, 30.03 µM) stood at -52.8%.
